From PubChem BioAssay
Compounds with a hit are over-represented: about 7% of the library has one in this group of screens.
ADAM17 inh: ADAM17 inhibition, QFRET primary screen. recombinant ADAM17, EDANS/DABCYL FRET peptide cleavage. inhibition, % at 6.95 µM. hit rate 0.83% among 370,000;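 active = inhibition above the mean of compounds lying between control limits plus 3 SD, set per campaign, cut at about 8.5% in these data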;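 also: 0% = DMSO-only wells as the low control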
GRIN3A LBD mod: modulators (binders) of human NR3A ligand-binding domain; Tm shift relative to glycine control, % at 25 µM; NR3A LBD differential scanning fluorimetry, Tm shift; 0% = protein alone, 100% = glycine-bound protein; hit rate 2.5% among 340,000;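 active = melting temperature shift of at least 10% of the positive control shift, at one fixed dose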
proKLK7 act: activates the human kallikrein-7 zymogen; purified proKLK7, EDANS-DABCYL substrate fluorescence; 100% is mature enzyme control, 0% vehicle; activation, % at 7 µM; hit rate 0.9% among 370,000; AID 652039;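 active = activation above the mean of all tested compounds plus 3 SD, computed per campaign excluding outliers beyond control limits, cut at about 13% in these data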
Target sequence (P49862 whole entry, looked up): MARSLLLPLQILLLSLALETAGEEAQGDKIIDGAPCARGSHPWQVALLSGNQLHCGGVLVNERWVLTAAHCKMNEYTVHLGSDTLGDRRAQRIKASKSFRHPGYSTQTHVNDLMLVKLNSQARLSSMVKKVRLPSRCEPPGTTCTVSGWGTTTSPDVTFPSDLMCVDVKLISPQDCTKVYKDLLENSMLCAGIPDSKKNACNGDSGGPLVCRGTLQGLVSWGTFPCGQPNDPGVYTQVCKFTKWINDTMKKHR
rCAG RNA binder: molecules binding r(CAG) RNA repeats; r(CAG) RNA repeat, TO-PRO-1 dye displacement fluorescence; inhibition, % at 3 µM; hit rate 1.3% among 370,000;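 active = inhibition above the plate cutoff, the mean of all test compounds on that plate plus 3 SD, cut at about 35% in these data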;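 also: 0% = DMSO alone and 100% = 100 µM mitoxantrone as full dye displacement; higher means more dye released from RNA so lower well fluorescence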
ADAM10 inh: ADAM10 inhibition, QFRET primary screen | recombinant ADAM10, EDANS/DABCYL FRET peptide cleavage, 3 h | inhibition, % at 7 µM | hit rate 0.62% among 370,000 | AID 720582;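 active = inhibition above a per-campaign cutoff equal to the mean of compounds falling between control-based bounds plus 3 SD, cut at about 20% in these data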;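 also: 0% = DMSO wells while the 100% control is not disclosed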
AHR activator: human AHR activation | P35869 | AHR-responsive luciferase reporter cells, luminescence | activation, % at 5 µM | hit rate 2.5% among 320,000; in the data active = activation above about 47%;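 also: 0% = vehicle wells and 100% = reference agonist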
rCAG binder conf: r(CAG) RNA repeat binding, confirmation; AID 652065; hit rate 70% among 4,300; shares compounds with rCAG RNA binder; TO-PRO-1 dye displacement fluorescence; inhibition, % at 3 µM;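 active = inhibition above a per-plate cutoff, the mean inhibition of sample wells plus 3 SD, cut at about 35% in these data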;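 also: loss of TO-PRO-1 fluorescence as compound displaces dye from 1x1 AA loop RNA; 0% = DMSO only wells and 100% = 100 µM mitoxantrone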
DNA CAG counter: counter-screen for rCAG RNA binders: DNA CAG dye complex inhibitors; d(CAG) DNA oligo TO-PRO-1 dye displacement, fluorescence; hit rate 94% among 4,300; shares compounds with rCAG RNA binder; inhibition, % at 3 µM;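 active = inhibition above its plate's cutoff, the mean test-well inhibition plus 3 SD, cut at about 4.8% in these data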;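 also: 0% = DNA dye mix with DMSO and 100% = 100 µM mitoxantrone; hits displace the dye from DNA and so lower well fluorescence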
DNA CAG DR: counter-screen for rCAG binders: inhibitors of DNA CAG TO-PRO-1 complex | DNA CAG/GTC duplex TO-PRO-1 dye displacement fluorescence | AID 686960 | hit rate 20% among 250 | IC50, µM | shares compounds with rCAG RNA binder; in the data active = IC50 below about 10 µM
The depositor's hits bear a star; i = inactive; · = no result shown.

SMILES | ADAM17 inh | GRIN3A LBD mod | proKLK7 act | rCAG RNA binder | ADAM10 inh | AHR activator | rCAG binder conf | DNA CAG counter | others
C=CCN1C(=O)[C@@H](CC(=O)NCCCN2CCCC2=O)[C@]2(C(=O)OC)CCCCC=C12 | 0 | · | 0 | 2 | -1 | · | · | ·
O=C(CN1C(=O)S/C(=C\c2cccs2)C1=O)Nc1ccc(O)cc1C(=O)O | 1 | 0 | 0 | 68* | 1 | 0 | 49* | 15*
O=C(c1cc(COc2cccc(C(F)(F)F)c2)on1)N1CCCC1 | -5 | · | 0 | -3 | -10 | · | · | ·
CCOC(=O)c1c(NC(=O)CSc2nnc(C)c(=O)[nH]2)sc(C)c1-c1ccc(C)cc1 | -2 | -9 | 0 | 43* | 6 | 0 | 79* | 44*
COc1cc(/C=N/NC(=O)c2ccncc2)ccc1O | -6 | 3 | 1 | -1 | -7 | 6 | · | ·
Cc1ccc(C(=O)NC(=S)Nc2cccc(NC(=O)c3ccccc3Cl)c2)cc1[N+](=O)[O-] | -2 | -5 | 0 | 12 | 3 | 6 | · | ·
Cc1ccc(S(=O)(=O)Nc2ccc3cc([N+](=O)[O-])ccc3c2[N+](=O)[O-])cc1 | 5 | 3 | 0 | 83* | 10 | · | 82* | 47*
C/C(=N\NC(=O)c1cc(O)ccc1O)c1cccc(NC(=O)c2ccc(Cl)cc2)c1 | -24 | 5 | 10 | 37* | -48 | -5 | 25 | 8.3*
Cn1c(=O)c(Nc2ccc(Cl)cc2)c2c3c(cccc31)C(=O)c1ccccc1-2 | -1 | -3 | -1 | -227 | 2 | 9 | · | ·
CC1=Nc2ccc(C)cc2/C1=C/c1c(N)n2c(S(=O)(=O)C(C)C)nsc2nc1=O | -6 | 18* | 0 | 80* | -16 | · | 75* | 37*
CCOC(=O)C1=C(CC)Nc2ccccc2N/C1=N\S(=O)(=O)c1ccc(C(=O)OCC)cc1 | 1 | -15 | 0 | 41* | 9 | 0 | 40* | 9.1*
N#CCS(=O)(=O)c1cccc[n+]1[O-] | 0 | · | 0 | 2 | 5 | · | · | ·
CC(C)(C)c1ccc(CC(=O)N2CCC2(C)C(=O)NS(=O)(=O)c2ccccc2Cl)cc1 (stereo not given) | -5 | · | 0 | 41* | -8 | · | 34 | 8.3*
CCN1C(=O)C(=O)N(CC(=O)c2cc(C)n(C3CC3)c2C)C1=O | -2 | -1 | 0 | 0 | -5 | 0 | · | ·
CCN1CCN(c2cc(C)c3cc(NC(=S)N4CCN(c5ccccc5)CC4)ccc3n2)CC1 | -120 | 0 | 10 | -3 | -347 | 4 | · | ·
COC(=O)CC1=NN(c2ccc(OC)cc2)C(=O)C1 | 1 | -1 | 1 | 43* | 0 | 4 | 2 | 0
CCOC(=O)C1=C(C(=O)OCC)C2N(Cc3ccc(Br)cc3)c3ccccc3[C@@]23C[C@@H](C(=O)OC)N(S(=O)(=O)c2ccc(F)cc2)C3=N1 (stereo not given in full) | -5 | · | 1 | 9 | -17 | · | · | ·
CCOc1ccc(C2C(C(=O)Nc3ccccc3)=C(C)N=c3s/c(=C/c4cccc(OCC(=O)O)c4)c(=O)n32)cc1 (stereo not given) | 1 | -8 | -7 | 67* | 1 | 0 | 83* | 54*
Cc1cccc(NC(=O)NNC(=O)c2ccc(C)c([N+](=O)[O-])c2)c1 | -1 | -1 | 0 | 3 | 3 | -1 | · | ·
COc1cc(/C=C2\S/C(=N/S(=O)(=O)c3ccccc3)NC2=O)c([N+](=O)[O-])cc1OC | 0 | -3 | 3 | 77* | -8 | 1 | 73* | 33* | DNA CAG DR=6.6*
COc1ccccc1Oc1ccc(S(=O)(=O)N2CCCCC2)cc1NC(=O)CCNC(C)=O | 3 | 0 | 1 | -2 | -7 | 7 | · | ·
